# High-throughput results (PubChem BioAssay)
# HCMV antiviral: inhibitors of human cytomegalovirus; HFF cells, HCMV-luciferase reporter, 72 h; stronger effect = lower value; activity change, negative = inhibition, % at 57.5 µM; 410,000 tested, 4.5% active; AID 1259415; in the data active means activity change below about -60%; inconclusive means no clear call, values can overlap the other calls; inactive means above about -39%
#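 Two-dose cell screen: HFF monolayers treated with compounds and infected with luciferase-expressing HCMV at 1 PFU/cell, 72 h at 37C, then lysed for luciferase measurement.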
# Pf growth 48h: P. falciparum growth inhibition at 48 hours (one generation); P. falciparum luciferase growth in erythrocytes, 48 h; Potency, µM (highest dose often 28.7 µM), without a hit: at the top dose activity change, negative = inhibition, hits mostly inhibitors; 310,000 tested, 5.9% active; further: potency means the concentration at half of the fitted maximal effect
#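 Compounds are pin-transferred into medium, infected erythrocytes (2% hematocrit, 0.1% parasitemia final) are added, and plates sit one parasite generation at 37 C in 5% CO2. Detection reagent is then added and luminescence measured.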
# Marburg entry inh: blocks Marburg virus binding to or entry into cells. AID 540276. 300,000 tested, 1.8% active. Potency, µM (top dose mostly 37.8 µM), for inactives: top-dose activity change, negative = inhibition, most hits filed as inhibitors. Marburg virus pseudotyped entry inhibition, cell reporter; calls by dose curve; tested in HEK293 cells; further: potency means the concentration at half of the fitted maximal effect
# LASV entry inh: Lassa virus entry inhibition | Potency, µM (titrated, usually from 37.9 µM), for inactives: at the highest dose activity change, negative = inhibition, actives largely listed as inhibitors | 300,000 tested, 1.2% active | Lassa virus pseudotype entry inhibition, cell reporter | AID 540256; calls by dose curve; tested in HEK293 cells; further: potency means the concentration at half of the fitted maximal effect; nearly all actives have a fitted effect of over 50% in size
# HCV inhibitor: blocks hepatitis C virus; 340,000 tested, 3.4% active; Huh7.5.1 HCVcc-Cre infection, luciferase reporter, 44 h; Potency, µM (titrated, usually from 41.8 µM), inactives show at the highest dose activity change, negative = inhibition, hits mostly inhibitors; further: potency means the concentration at half of the fitted maximal effect
#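 HCVcc-Cre virus at an moi near 0.5 was added right after compound to cells cultured 4 h from seeding (1,000 cells/well). Luciferase activity was determined 44 h later, 15 min after substrate addition at RT.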
# Pf growth 96h: P. falciparum growth inhibition at 96 hours | Potency, µM (doses to about 28.7 µM), inactives show top-dose activity change, negative = inhibition, actives largely listed as inhibitors | P. falciparum luciferase reporter growth, 96 h | 320,000 tested, 6.9% active; further: potency means the concentration at half of the fitted maximal effect
#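 Parasite growth measured via integrated firefly luciferase reporter in P. falciparum. Infected erythrocytes at 2% hematocrit, 0.05% parasitemia final were treated 96 hours at 37 C under 5% CO2, and luminescence was read.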
# * = called active by the depositor; ? = inconclusive; . = no result given; [ ] = remark or other dose. Rows were chosen to be rich in hits. Some 14% of all compounds tested hit in one or more screens of this group. Unless noted, the call rests on the fitted dose curve; in most records, active means well fitted inhibition curve with a large enough effect; inconclusive means small, poorly fitted or top-dose-only effect, or another doubt; inactive means no such curve, though single readings can be large or run the other way. On the % scale 0 is the no-effect control and ±100 the full control effect.
SMILES,HCMV antiviral,Pf growth 48h,Marburg entry inh,LASV entry inh,HCV inhibitor,Pf growth 96h
Cc1cccc(N2CCN(C(=O)CCCn3ncn4c(cc5occc54)c3=O)CC2)c1C,-16,.,6%[46.1 µM],-24%[46.1 µM],.,.
CCOC(=O)/C(C#N)=N/Nc1ccc(S(=O)(=O)N2CCc3ccccc32)cc1,-19,13µM*,?,-25%,?,12µM*
COc1ccc(CN(CC(O)COCc2ccccc2)S(=O)(=O)c2ccccc2Br)cc1 (stereo not given),3,.,.,?,?,.
CCCCSCCCNC(=O)c1ccc2c(c1)N(CC)C(=O)c1ccccc1S2=O (stereo not given),-25,13µM*,.,.,-27%,5%
Cc1cccc(OCC(=O)OCc2cc(=O)n3nc(C4CCCCC4)sc3n2)c1,23,.,.,9%[46.1 µM],.,.
CCCn1c(=O)c(C(=O)Nc2cnccn2)c(O)c2ccccc21,.,3%,0%,.,-1%,.
CCOc1ccc(-c2nc(SCC(=O)Nc3cc(F)ccc3F)n3[nH]c(=O)cc3n2)cc1,23,.,.,-19%[46.1 µM],.,.
COc1ccccc1/C=C1\SC(=S)N(CCC(=O)NC2=NCCS2)C1=O,-31,7%,?,-9%,22%,-5%
CCOc1ccc(-n2c(Cc3cc(=O)[nH]c(=O)[nH]3)nnc2SCc2cccnc2)cc1,?,.,.,.,.,13µM*
Nc1nc(N2CCN(C/C=C/c3ccccc3)CC2)nc2ccccc12,-12,12µM*,4%,3%,-12%,-2%
O=C(c1ccc(N2CCCCC2)c([N+](=O)[O-])c1)N1CCN(S(=O)(=O)c2ccccc2)CC1,-19,12µM*,-3%[46.1 µM],?,?,?
N#CC1=C(N)Oc2c(ccc3cccnc23)C1c1cccnc1 (stereo not given),-99*,?,?,?,3.5µM*,.
CCc1nnc(SCc2cccc(F)c2)c2cc3sc(C)cc3n12,?,.,.,-22%[46.1 µM],.,.
COc1ccccc1N(C)S(=O)(=O)c1ccc(C(=O)OCC(N)=O)cc1,-28,-19%,-12%[46.1 µM],13%,-1%,-30%[5.75 µM]
CSc1ccc(CN2CCC(N3CCC(C(=O)NC4CC4)CC3)CC2)cc1,-12,.,.,.,.,.
C=CCOc1ccccc1CNc1cccc(F)c1,-14,-2%,-1%,4%,-8%,10µM*
COC(=O)c1cc2c(n1S(=O)(=O)c1ccc(C)cc1)C(=O)C(=O)c1[nH]cc(C(=O)OCc3ccccc3)c1-2,.,.,?,2.8µM*,?,.
CC(C)C[C@H](NC(=O)/C=C/[C@H]1O[C@@H](n2ccc(=O)[nH]c2=O)[C@H](O)[C@@H]1O)C(=O)O,-5,.,.,.,.,.
COC(=O)N/N=C\c1ccccc1OC/C=C/c1ccccc1,.,?,?,?,?,9.3µM*
COC(=O)C1=C(c2ccccc2)C[C@@H]2CC[C@H]1N2C(=O)NCc1ccc(F)cc1,-12,.,.,.,-14%,.
O=C(Nc1cccc(NC(=O)c2ccco2)c1)c1ccccc1,-21,22%,6%[46.1 µM],-3%[46.1 µM],?,-15%
C=C(C)CN(CC)c1nc(N)c2c(N)nc3c(c2c1C#N)CC(=O)N3C12CC3CC(CC(C3)C1)C2,-69*,.,2.5µM*,?,4µM*,0.93µM*
COC(=O)c1ccc(CNC(=O)C(Cc2ccccc2)NC(=O)c2ccccc2)cc1 (stereo not given),6,.,.,.,.,.
CCCCn1nnnc1C(c1cc2ccccc2o1)N(Cc1ccccc1)Cc1ccccc1 (stereo not given),-2,.,.,.,.,.
CC1CCN(S(=O)(=O)c2ccc3ncn(CC(=O)Nc4ccccc4C(F)(F)F)c(=O)c3c2)CC1,-5,.,0%[46.1 µM],1%[46.1 µM],.,.
SMILES,HCMV antiviral,Pf growth 48h,Marburg entry inh,LASV entry inh,HCV inhibitor,Pf growth 96h
COc1ccc(C(NC(=O)c2cccnc2)c2cc(Cl)c3cccnc3c2O)cc1OC (stereo not given),-97*,?,7.1µM*,16µM*,8.9µM*,0%
CCOc1ccc(-c2nc(C)c(C(C)=O)n2O)cc1,109,27%,18%,-14%,-4%,.
CC(CCN1CCCCc2nc(C)c(C)cc21)=NO[C@@H](C)CN1CCCCc2nc(C)c(C)cc21,.,.,6%[14.2 µM],?,.,.
c1ccc(CN=C2NN=C(c3ccccc3)CS2)cc1,-30,?,?,-21%,?,167%
CCOc1ccc(NC(=O)Cn2c(=O)n(CCCC(=O)NCCc3ccc(Cl)cc3)c(=O)c3ccccc32)cc1,-4,.,.,-2%[46.1 µM],.,.
COc1ccccc1N1CCN(C(=O)C2CCN(S(=O)(=O)c3ccc(F)cc3)CC2)CC1,37,?,?,-4%,-1%,285%
COc1ccccc1-c1cnc(C(O)c2cc(C)ccc2C)[nH]1 (stereo not given),-4,.,.,.,.,.
CCN1CCN(c2sc(S(=O)(=O)CC)nc2S(=O)(=O)c2ccc(C)cc2)CC1,-72*,.,.,.,.,.
OCCN(Cc1ccccc1)Cc1ccccc1O,?,4.1µM*,?,-3%[46.1 µM],12%,?
Cc1ccc(C(=O)N2CCC(C(=O)c3c(C)cc(C)cc3C)CC2)cc1,.,?,.,.,11µM*,?
CCC(c1nnnn1C(C)(C)C)N1CCN(c2cc(Cl)ccc2C)CC1 (stereo not given),-15,?,10µM*,13µM*,-18%,0.15µM*
CCN(CC)CCNC(=O)CSc1c2c(nc3cc(Cl)ccc13)CCCC2,-99*,?,.,.,10µM*,14%
CCOC(=O)N1CCC(n2c(SCC(=O)NCc3ccco3)nc3ccsc3c2=O)CC1,.,13µM*,?,?,?,?
COC(=O)C(C)Sc1nnc2cc(C)c3cc(C)cc(C)c3n12 (stereo not given),1,.,5%[46.1 µM],10%[46.1 µM],.,.
CN(Cc1c(F)cccc1Cl)C(=O)c1ccc(NC(=O)CC2SC(N3CCCC3)=NC2=O)cc1 (stereo not given),-25,10µM*,-4%,?,9%,?
COCCNCc1ccc(C(C)C)cc1,-26,51%,.,.,7%,115%
O=[N+]([O-])c1ccc(S(=O)Cc2ccccc2)c([N+](=O)[O-])c1 (stereo not given),-97*,.,?,11µM*,?,.
Cn1c(-c2ccc(F)cc2)cnc1NCc1cc2c(cc1[N+](=O)[O-])OCO2,12,12µM*,?,14%,13µM*,40%
Cc1ccc(NC(=S)NC(=O)c2c(-c3ccccc3Cl)noc2C)cc1,-33,10µM*,22%,0%,-10%,?
COc1cc(Cl)ccc1OC1(C)CCN(Cc2ccc3ccccc3c2)C1 (stereo not given),-25,.,.,.,.,.
Cc1ccc(C(=O)Nc2ccccc2C(=O)O)cc1S(=O)(=O)N1CCCCCC1,-25,.,.,?,.,.
COc1ccc(-c2nc3cc(NC(=O)Cc4ccc(OC)c(OC)c4)ccc3o2)cc1,-76*,-11%,?,-20%,7.1µM*,4.1µM*
O=C(NC1CCc2ccccc21)c1cc(COc2ccc(F)cc2F)on1 (stereo not given),-23,30%,?,6%,?,0%
CC1(C)Cc2c(c(N3CCOCC3)nc3sc(C(N)=O)c(N)c23)CO1,-10,-13%,?,10%,-6%,-17%
CC(=O)NC(c1ccco1)c1cc(Cl)c2cccnc2c1O (stereo not given),-89*,?,.,.,.,?
C[C@@]12CCC(=O)C=C1C=C[C@H]1[C@H]3CC[C@](O)(CCC(=O)O)[C@]3(C)CC[C@@H]12,.,?,.,.,.,6.4µM*
